# Test system: HCI01 (cells of a triple-negative basal-like breast cancer xenograft)
# Assay: cell viability of combination (% of vehicle); higher = less cytotoxic
# Settings: 1 µM; 72 h; partner dose: 10 nM
# Description: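 PDX cells were treated for 72 h with each drug at 1 µM plus carfilzomib (10 nM; 100 nM for WHIM2). Luciferase viability is expressed as percent of vehicle.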
row,Structure (SMILES),cell viability of combination
1,CCCCCCCCCCCC[N+](C)(C)CCOc1ccccc1.[Br-] [Domiphen Bromide] + CC(C)C[C@H](NC(=O)[C@H](CCc1ccccc1)NC(=O)CN1CCOCC1)C(=O)N[C@@H](Cc1ccccc1)C(=O)N[C@@H](CC(C)C)C(=O)[C@@]1(C)CO1 [Carfilzomib],71.1
2,Cc1cc(C(C#N)c2ccc(Cl)cc2)c(Cl)cc1NC(=O)c1cc(I)cc(I)c1[O-].[Na+] (stereo not given) [Closantel Sodium] + CC(C)C[C@H](NC(=O)[C@H](CCc1ccccc1)NC(=O)CN1CCOCC1)C(=O)N[C@@H](Cc1ccccc1)C(=O)N[C@@H](CC(C)C)C(=O)[C@@]1(C)CO1 [Carfilzomib],68.9
3,CCCCCCCCCCCCCCCC[N+](C)(C)C.[Br-] [Cetrimonium Bromide (CTAB)] + CC(C)C[C@H](NC(=O)[C@H](CCc1ccccc1)NC(=O)CN1CCOCC1)C(=O)N[C@@H](Cc1ccccc1)C(=O)N[C@@H](CC(C)C)C(=O)[C@@]1(C)CO1 [Carfilzomib],72.8
4,CCCCCCCCCCCCCCCC[n+]1ccccc1.[Cl-] [Cetylpyridinium Chloride] + CC(C)C[C@H](NC(=O)[C@H](CCc1ccccc1)NC(=O)CN1CCOCC1)C(=O)N[C@@H](Cc1ccccc1)C(=O)N[C@@H](CC(C)C)C(=O)[C@@]1(C)CO1 [Carfilzomib],77
5,Cc1cc(C(C#N)c2ccc(Cl)cc2)c(Cl)cc1NC(=O)c1cc(I)cc(I)c1O (stereo not given) [Closantel] + CC(C)C[C@H](NC(=O)[C@H](CCc1ccccc1)NC(=O)CN1CCOCC1)C(=O)N[C@@H](Cc1ccccc1)C(=O)N[C@@H](CC(C)C)C(=O)[C@@]1(C)CO1 [Carfilzomib],70.3

# Source: the supplement of paper PMC6992640
